For eight molecules, growth results are on record in PubChem BioAssay (NCI).

Some test systems named below: NCI-H23 lung; NCI-H226 lung; NCI-H322M lung; HOP-62 NSCLC; NCI-H460 lung; HOP-92 NSCLC; NCI-H522 lung; A549/ATCC NSCLC; 786-0 renal; COLO 205 colon; DU-145 prostate; K-562 leukemia; MALME-3M melanoma; MDA-MB-231 breast; RXF 393 renal; SF-268 CNS; SF-295 CNS; SF-539 CNS; UACC-257 melanoma; M14 melanoma.
Assay in all cases: NCI-60 one-dose screen, 48 h (100 = growth as untreated, 0 = no growth, -100 = all killed)
What all share (conditions): 10 µM unless noted

The panel holds about 83,000 compounds, 20% with a hit somewhere; the sample as a whole holds those more often.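 Single-concentration screen, 48 h exposure, 96-well plates. Endpoint: percent growth. Below 10 = active.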 Values without a mark were called inactive. Activity calls are given as the source filed them.

Turning to `COc1ccc(N=Nc2c(N)nn3c(-c4ccc(OC)c(OC)c4)ccnc23)cc1`, the growth is 72.8% in the assay with NCI-H23 lung; 94.8% in the assay on NCI-H226 lung; 88.5% in the assay with NCI-H322M lung; 21.5% in the assay with HOP-62 NSCLC; 85.2% in the assay on NCI-H460 lung; 67.6% with HOP-92 NSCLC. Moreover, the growth with NCI-H522 lung is 78.7%; with A549/ATCC NSCLC, 74%; in the assay with 786-0 renal, 76.2%; in the assay on COLO 205 colon it was 103%; in the assay with DU-145 prostate, 79.2%; in the assay with K-562 leukemia it was 80.2%. Besides, the growth is 78.4% in the assay with MALME-3M melanoma; 81.1% in the assay with MDA-MB-231 breast; 65.2% with RXF 393 renal; 87.2% with SF-268 CNS; 65.6% in the assay on SF-295 CNS; 20.6% in the assay on SF-539 CNS. Also, the growth is 99.3% with UACC-257 melanoma and 62.5% in the assay with M14 melanoma.

Consider `COc1ccc(-c2nc3ccc(-c4nnc(SCc5ccccc5)o4)cc3[nH]2)cc1OC`, for which the growth with NCI-H23 lung was 38.8%; in the assay on NCI-H226 lung, -26.7% (active); in the assay with NCI-H322M lung it was 46.7%; with HOP-62 NSCLC it was -29.8% (active); in the assay on NCI-H460 lung, -6.16% (active); with HOP-92 NSCLC it was -3.75% (active). Also, the growth in the assay with NCI-H522 lung is 51.9%; with A549/ATCC NSCLC, 9.7% (active); with 786-0 renal it was -33.5% (active); in the assay with COLO 205 colon, 74.2%; in the assay with DU-145 prostate it was 17.2%; in the assay with K-562 leukemia, 56.8%. Moreover, the growth in the assay with MALME-3M melanoma is 15.9%; in the assay on MDA-MB-231 breast, -34.4% (active); with RXF 393 renal, -34.1% (active); in the assay with SF-268 CNS, 35.2%; in the assay on SF-295 CNS, 55.4%; in the assay on SF-539 CNS it was -44.5% (active). Besides, the values for the growth in the assay on UACC-257 melanoma and in the assay with M14 melanoma were 78.4% and 40.7%, respectively.

Consider `CN1C(=O)C2(C(C#N)=C(c3ccc(Cl)cc3)Nc3c2c(-c2ccccc2)nn3-c2ccccc2)c2ccccc21` (stereo not given), for which the growth in the assay on NCI-H23 lung is 80%; with NCI-H226 lung, 69.3%; with NCI-H322M lung it was 87.5%; with HOP-62 NSCLC, 44.5%; in the assay on NCI-H460 lung it was 92.4%; with HOP-92 NSCLC it was 75.1%. Further, the growth was 85.8% in the assay with NCI-H522 lung; 89.7% in the assay with A549/ATCC NSCLC; 97.2% in the assay on 786-0 renal; 85.9% in the assay with COLO 205 colon; 93.6% with DU-145 prostate; 40.8% in the assay with K-562 leukemia. In addition, the growth is 78.9% in the assay on MALME-3M melanoma; 46.1% in the assay on MDA-MB-231 breast; 77% in the assay with RXF 393 renal; 93.5% in the assay with SF-268 CNS; 77.4% in the assay with SF-295 CNS; -85.3% (active) in the assay on SF-539 CNS. In addition, the growth in the assay on UACC-257 melanoma was 112%; in the assay on M14 melanoma, 77.2%.

Take `N#Cc1c(-c2ccc(F)cc2)nc(SCc2ccccc2)nc1N1CCNCC1`: the growth in the assay on NCI-H23 lung is -90.5% (active); with NCI-H226 lung it was -58.8% (active); with NCI-H322M lung, -53.7% (active); in the assay with HOP-62 NSCLC it was -78.8% (active); with NCI-H460 lung it was -85.5% (active); in the assay on HOP-92 NSCLC it was -92.2% (active). For the same molecule, the growth with NCI-H522 lung is -81.6% (active); in the assay on A549/ATCC NSCLC it was -90.9% (active); in the assay on 786-0 renal, -94% (active); in the assay with COLO 205 colon, -66% (active); with DU-145 prostate it was -79.8% (active); in the assay with K-562 leukemia it was -22% (active). Besides, the growth is -97.3% (active) with MALME-3M melanoma; -98.5% (active) in the assay on MDA-MB-231 breast; -94.8% (active) in the assay on RXF 393 renal; -31.2% (active) in the assay with SF-268 CNS; -83% (active) in the assay on SF-295 CNS; -99.4% (active) with SF-539 CNS. For the same molecule, the growth was -93.2% (active) with UACC-257 melanoma and -90.2% (active) in the assay on M14 melanoma.

As for `O=c1ccc(Cn2c(C(F)(F)F)cc3c(Cl)ncnc32)c[nH]1`, the growth in the assay with NCI-H23 lung is 17.7%; in the assay with NCI-H226 lung, 116%; with NCI-H322M lung, 67.2%; with HOP-62 NSCLC, 94.7%; in the assay on NCI-H460 lung it was 32.5%; in the assay on HOP-92 NSCLC it was 78.6%. For the same molecule, the growth in the assay with NCI-H522 lung was -77.1% (active); in the assay on A549/ATCC NSCLC it was 105%; with 786-0 renal, 102%; with COLO 205 colon, 62.6%; in the assay on DU-145 prostate, 86.3%; with K-562 leukemia it was 3.37% (active). For the same molecule, the growth was 91.4% in the assay on MALME-3M melanoma; 52.6% in the assay on MDA-MB-231 breast; 86.5% with RXF 393 renal; -22.9% (active) in the assay on SF-268 CNS; 97.6% with SF-295 CNS; 87.4% in the assay with SF-539 CNS. In addition, the growth with UACC-257 melanoma is 24%; in the assay with M14 melanoma, -51.5% (active).

Turning to `Oc1ccc(F)c(Nc2nc(SCCN3CCOCC3)nc3c2cnn3CC(Cl)c2ccc(Br)cc2)c1` (stereo not given), the growth is 26.3% in the assay with NCI-H23 lung; 29.2% in the assay on NCI-H226 lung; 80.2% in the assay on NCI-H322M lung; 30.3% with HOP-62 NSCLC; 3.31% (active) in the assay with NCI-H460 lung; 1.93% (active) in the assay on HOP-92 NSCLC. Also, the growth with NCI-H522 lung was 29.2%; in the assay with A549/ATCC NSCLC, 23.9%; in the assay with 786-0 renal, 61.2%; in the assay on COLO 205 colon it was 94.6%; in the assay with DU-145 prostate, 34%; with K-562 leukemia it was -3.32% (active). The growth is 1.03% (active) in the assay on MALME-3M melanoma; -17.6% (active) with MDA-MB-231 breast; -48.4% (active) in the assay on RXF 393 renal; 24.1% in the assay with SF-268 CNS; 2.35% (active) in the assay on SF-295 CNS; 17.3% in the assay with SF-539 CNS. The growth in the assay with UACC-257 melanoma is 14.4%; in the assay on M14 melanoma, 18.8%.

With `O=C(CSc1nc2ccccc2c(=O)[nH]1)Nc1ccccc1C(=O)O`, the growth with NCI-H23 lung is 104%; in the assay with NCI-H226 lung, 102%; with NCI-H322M lung, 101%; in the assay on HOP-62 NSCLC, 97.8%; in the assay with NCI-H460 lung it was 118%; in the assay on HOP-92 NSCLC it was 118%. For the same molecule, the growth in the assay on NCI-H522 lung was 107%; in the assay with A549/ATCC NSCLC, 112%; in the assay with 786-0 renal it was 107%; in the assay on COLO 205 colon it was 124%; in the assay on DU-145 prostate, 129%; in the assay on K-562 leukemia, 97.8%. Moreover, the growth was 79.4% in the assay with MALME-3M melanoma; 94.6% in the assay on MDA-MB-231 breast; 99.4% with RXF 393 renal; 94.1% with SF-268 CNS; 101% in the assay with SF-295 CNS; 92.7% with SF-539 CNS. Further, the results for the growth with UACC-257 melanoma and with M14 melanoma were 103% and 105%, respectively.

As for `Nc1cc2ccccc2c(=O)n1NC(=O)c1ccc(Br)cc1`, the growth is 81.8% with NCI-H23 lung; 69% with NCI-H226 lung; 74.4% in the assay with NCI-H322M lung; 101% in the assay with HOP-62 NSCLC; 98.6% in the assay on NCI-H460 lung; 103% in the assay on HOP-92 NSCLC. Besides, the growth is 96.7% in the assay on NCI-H522 lung; 100% in the assay with A549/ATCC NSCLC; 107% in the assay on 786-0 renal; 114% in the assay on COLO 205 colon; 109% in the assay on DU-145 prostate; 101% with K-562 leukemia. The growth with MALME-3M melanoma was 89.7%; in the assay on MDA-MB-231 breast, 66.8%; in the assay with RXF 393 renal, 112%; with SF-268 CNS it was 89.8%; in the assay on SF-295 CNS, 103%; with SF-539 CNS, 67.5%. Also, the figures for the growth in the assay with UACC-257 melanoma and in the assay with M14 melanoma were 104% and 91.7%, respectively.
